Activity calls are given as the source filed them.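 Rule for the calls: active = fluorescence ratio normalized to control raised more than 50% in primary screen plus both repeat runs; inactive = the rest.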
Test system: TRPC4 beta (transient receptor potential cation channel C4), mouse
Test: TRPC4 cation channel opening, retest – cell-based, Fluo4 calcium, HEK293 TRPC4beta/mu-opioid, duplicates, 10 µM, confirmation (AID 2426);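 for activation: percent rise of integrated ratio over buffer wells lacking compound which define 0%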
Conditions: Fluo4 calcium fluorescence, at 10 µM; stronger effect = higher value

SMILES	activation	outcome
Cc1cccn2c(CNCCc3ccccn3)c(C(=O)N3CCOCC3)nc12	184% (active)	–
COc1ccc(/C=N/NC(=O)C2COc3ccccc3O2)cc1OC (centres undefined)	114% (active)	–
CN(C)CCNC(=O)c1c(NC(=O)c2ccccc2)sc2c1CCCC2	161% (active)	–
Cc1ccccc1N1CC(O)(c2ccccc2)[N+]2=C1SCC2 (centres undefined)	73% (active)	–
CC(C)Cc1ccc(CN2CCCC(NC(=O)CCn3cnnn3)C2)cc1 (centres undefined)	111% (active)	–
CN1CCN(Cc2nc3c(c(=O)[nH]c(=O)n3C)n2Cc2c(F)cccc2Cl)CC1	135% (active)	–
O=C(CC1C(=O)NCCN1Cc1cccc(Oc2ccccc2)c1)NCCc1ccccn1 (centres undefined)	99% (active)	–
CN(C)CCCN(C(=O)c1ccc(Cl)s1)c1nc2cc3c(cc2s1)OCO3	63% (active)	–
Cc1cc(CSC(=N)N)c(CSC(=N)N)cc1C	178% (active)	–
COC(=O)c1ccc(N2CCN(C)CC2)c(NC(=O)c2ccc(Br)o2)c1	148% (active)	–
CCc1cc(OCCN(C)C)ccc1Cl	93% (active)	–
C=CCn1c(/N=C/c2ccc(N(C)C)cc2)nc2ccccc21	148% (active)	–
CCC1CCCCN1S(=O)(=O)c1ccc(C(=O)N(CCCN(C)C)c2nc3cc4c(cc3s2)OCO4)cc1 (centres undefined)	191% (active)	–
CCn1c(CN2CCN(Cc3ccc(C)cc3)C(CCO)C2)nc2ccccc21 (centres undefined)	129% (active)	–
O=C(NCc1ccccc1)C1=C[C@@H](C2CCCCC2)C[C@@H](OCc2ccc(CO)cc2)O1	183% (active)	–
CCN1CCCC1CNS(=O)(=O)c1c(C)cc(C)cc1C (centres undefined)	95% (active)	–
CSc1ccc(C(=O)NCC(c2ccco2)N(C)C)cc1[N+](=O)[O-] (centres undefined)	341% (active)	–
Cc1ccc2nc(N(CCCN(C)C)C(=O)c3ccc(S(=O)(=O)N4CCc5ccccc5C4)cc3)sc2c1	242% (active)	–
COc1ccccc1/C=C/CN1CCCC(CCC(=O)NCc2ccc(F)c(F)c2)C1 (centres undefined)	92% (active)	–
CC[C@@H](C)[C@H](CNC)NC[C@@H](Cc1cccc2ccccc12)NCCc1cccc(C(F)(F)F)c1	127% (active)	–

SMILES	activation	outcome
CC(C)C1CC(CCNCc2ccc(N(C)C)cc2)(c2ccccc2)CCO1 (centres undefined)	185% (active)	–
Clc1cc(Cl)cc(C2=NC(Cc3ccccc3)CO2)c1 (centres undefined)	110% (active)	–
O=C(NCCc1cnc[nH]1)c1ccc(-c2ccccc2)cc1	109% (active)	–
COCC1CCN(Cc2cn(-c3ccccc3F)nc2-c2cc(C)sc2C)CC1	95% (active)	–
Cc1cc(C)cc(NC(=S)N2CCN(c3ncc(C(F)(F)F)cc3Cl)CC2)c1	105% (active)	–
CC(C)C1CC(CCNCc2ccc3c(c2)OCO3)(c2ccccc2)CCO1 (centres undefined)	96% (active)	–
Cc1ccc(CNC(=O)C2CCCN(Cc3cnn(-c4ccccc4)c3-n3cccc3)C2)cc1 (centres undefined)	81% (active)	–
CN1CCN(c2ccc(NC(=O)COc3cccc4ccccc34)cc2)CC1	135% (active)	–
COc1ccc(CSCCN)cc1Cl	108% (active)	–
Cc1csc2c(N3CCN(C(=O)Nc4ccccc4)CC3)ncnc12	99% (active)	–
CCOC(=O)C1(Cc2ccccc2)CCN(Cc2cn[nH]c2-c2ccccc2)CC1	192% (active)	–
CCOc1ccccc1C1CC(c2ccc(Cl)cc2)Nc2nc(N)nn21 (centres undefined)	243% (active)	–
O=C(c1sc2ccccc2c1Cl)N(Cc1ccccc1)C1CCS(=O)(=O)C1 (centres undefined)	–	inactive
Cc1ccc(C)c(-n2cc(CNCCCn3cccn3)c(-c3ccccc3)n2)c1	288% (active)	–
NC(=O)C1CCCN(CCc2ccccc2)C1 (centres undefined)	157% (active)	–
CCn1c(=O)c(C(=O)NNC(=O)c2ccccc2F)c(O)c2ccccc21	126% (active)	–
O=C(NCc1ccccc1)C1=C[C@H](c2ccccc2)C[C@H](OCc2ccc(CO)cc2)O1	300% (active)	–
O=C(CC1C(=O)NCCN1Cc1ccccc1C(F)(F)F)NCCc1ccccn1 (centres undefined)	106% (active)	–
CCn1c(N2CCN(S(=O)(=O)CC)CC2)nc2ccccc21	96% (active)	–
